# Records with an inconclusive call do not appear. Entries that show only a call come without a potency. The source holds several records for some structures; these can differ, active in one and inactive in another. The source made the active and inactive calls. Calls come from the whole dose curve; as a rule, active = well fitted inhibition curve with a large enough effect in the repeat runs; inconclusive = weak or mixed curves, or effect the other way; inactive = no such curve, though single readings can be large or run the other way.
# Target: Nuclear receptor ROR-gamma (Homo sapiens) (UniProt P51449)
# Test: qHTS assay to identify small molecule antagonists of the retinoid-related orphan receptor gamma (ROR-gamma) signaling pathway (AID 1159521; note: nearly all actives have a fitted effect of over 50% in size)
# Details: Tet-on RORgamma CHO cells, RORE-luciferase, 16 h; series mostly up to 92.4 µM
# Description: U.S. Tox21 Program National Center for Advancing Translational Sciences [NCATS] NIH Chemical Genomics Center [NCGC] U.S. Environmental Protection Agency [EPA] National Institutes of Environmental Health Sciences [NIEHS] National Toxicology Program [NTP] U.S. Food and Drug Administration [FDA] Tox21 Assay Overview: Nuclear steroid hormone receptors are involved in many biological processes including inflammatory responses, cell proliferation, and apoptosis. Environmental factors or compounds disrupting these nuclear receptor pathways and gene expression may promote susceptibility to immunotoxicants and autoimmune diseases. One important group of these expression factors are the retinoid-related orphan receptors. To assess compounds that may interfere with the retinoid-related orphan receptor gamma (ROR-gamma) transcription factor, a cell-based luciferase assay was used. The CHO cell-based assay utilizes a TET-inducible ROR expression factor and ROR response element-LUC reporter gene. Reporter gene activity was induced using Doxycycline Hyclate and measured after 16 hr incubation. Tet-on ROR gamma CHO cells were used to screen against the Tox21 10K compound library for ROR gamma antagonists by quantification of decreased reporter gene activity in terms of decreased luminescence.
# Tox21 Assay Protocol Summary: Tet-on ROR gamma CHO cells were dispensed at 1,000 cells in 4 uL of culture medium per well into white wall/solid bottom 1536-well plates using a Multidrop Combi (Thermo Scientific, Waltham, MA) dispenser. Following incubation at 37 C and 5% CO2 for 4 hr, 23 nL of compounds dissolved in DMSO, positive controls or DMSO only were transferred by a Pintool station (Kalypsys, San Diego, CA) and after 2 hr incubation at 37 C, one ul of 1 uM (final concentration) of Doxycycline Hyclate was added to all the wells by using a Flying Reagent Dispenser (FRD) (Aurora Discovery, San Diego, CA). After 16 hr incubation at 37 C and 5% CO2, 5 uL of ONE-Glo reagent (Promega Corporation, Madison, WI) was added to each assay plate using FRD. After 30 min incubation at room temperature, luminescence was quantified on a ViewLux plate reader (Perkin Elmer, Waltham, MA).
# Potency is the fitted concentration of half-maximal effect.
row,Compound,Potency
1,CC(=O)C1CCOC1=O (stereo not given),inactive
2,ClCCOCCCl,inactive
3,CCOP(=S)(OCC)Oc1ccc([N+](=O)[O-])cc1,inactive
4,OCC(O)CCl (stereo not given),inactive
5,Nc1ncc([N+](=O)[O-])s1,inactive
6,Cc1cccc(C)c1NC(=O)CN1CCCC1=O,inactive
7,O=C(O)C(Br)Br,inactive
8,Nc1ccc(N)cc1,inactive
9,C=C(C)C(=O)OCC(CC)CCCC (stereo not given),49.5 µM (active) and inactive
10,CNc1cnn(-c2cccc(C(F)(F)F)c2)c(=O)c1Cl,inactive
11,FC(F)(F)c1ccc(Cl)cc1,inactive
12,O=[N+]([O-])c1cc([As](=O)(O)O)ccc1O,inactive
13,Cc1cccc(C)c1N,inactive
14,O=[N+]([O-])c1ccc(Cl)cc1,inactive
15,CCSC(=O)N1CCCCCC1,inactive
16,OCc1ccco1,inactive
17,Nc1cccc(Cl)c1,inactive
18,CCOP(=S)(OCC)Oc1cc(C)nc(C(C)C)n1,inactive
19,[N-]=[N+]=CC(=O)OC[C@H](N)C(=O)O,inactive
20,CNC(=O)O/N=C/C(C)(C)SC,inactive

row,Compound,Potency
1,OC[C@@H](O)[C@H]1O[C@@H]2O[C@H](C(Cl)(Cl)Cl)O[C@@H]2[C@H]1O,inactive
2,CC(C)c1cccc(C(C)C)c1O,inactive
3,CN1C(=O)CCS(=O)(=O)C1c1ccc(Cl)cc1 (stereo not given),inactive
4,Cc1cc(Cl)ccc1OC(C)C(=O)O (stereo not given),inactive
5,N#Cc1cccc(C#N)c1,inactive
6,C=CC#N,inactive
7,N#Cc1ccccn1,inactive
8,Nc1nc(N)nc(NC2CC2)n1,inactive
9,Cc1cccc(N)c1C,inactive
10,CSc1nnc(C(C)(C)C)c(=O)n1N,inactive
11,Sc1ccccc1,inactive
12,O=[N+]([O-])c1ccc(Cl)c(Cl)c1,inactive
13,Cl[C@H]1OCCO[C@@H]1Cl,inactive
14,Oc1ccc(Cl)cc1,inactive
15,c1ccc2c(c1)CCCC2,inactive
16,CCCCC(CC)C(=O)Cl (stereo not given),inactive
17,Nc1cc(Cl)cc(Cl)c1,inactive
18,O=C/C=C/c1ccccc1,inactive
19,CC12CC1(C)C(=O)N(c1cc(Cl)cc(Cl)c1)C2=O (stereo not given),inactive
20,Cc1cccc(N)c1,inactive

# Source: PubChem BioAssay (Tox21)
